In the library only some 5.9% were active in any assay of this set; here they are far more common.
FBPA coupling cs: coupling enzyme interference in Giardia aldolase counter-screen | coupling enzyme system counterscreen, AmpLite Red fluorescence | 0.67% of 290,000 active | activity change, negative = inhibition, % at 58.2 µM, hits read low; in the data active = activity change below about -30%
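Compounds tested against the coupling enzymes alone at 57.5 uM final; readout was AmpLite Red fluorescence (525/598 nm) after 20 min at RT.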
VP16 counter: Gal4-VP16 reporter inhibition counter-screen | Drosophila S2 Gal4-VP16 UAS-luciferase, luminescence, 20 h | Potency, µM (titrated, usually from 53.6 µM), inactives show at the highest dose activity, negative = inhibition, usual class: inhibitors | 3.5% of 310,000 active | AID 2546;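 also: Gal4-VP16 expression switched on by copper sulfate through the metallothionein promoter; potency is read from the fitted curve at half-maximal effect; nearly all actives have a fitted effect of over 50% in size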
TrxR1 substrate: is turned over as a substrate by rat TrxR1; O89049; purified TrxR1 substrate turnover, NADPH consumption readout; Potency, µM (doses to about 114 µM), inactives show at the highest dose activity change, negative = substrate turnover; 0.01% of 390,000 active; also: potency is read from the fitted curve at half-maximal effect; nearly all actives have a fitted effect of over 50% in size
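Rat TrxR1, dispensed at 90 nM, was prereduced with 400 uM NADPH (final) for 5 min at ~22 deg C, then incubated with compound 15 min before 400 uM selenite. A first-read NADPH fluorescence drop versus no-compound background flagged substrates.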
GALK inh: blocks human galactokinase activity | AID 1868 | P51570 | Purified GALK, Kinase-Glo residual ATP luminescence | 0.007% of 270,000 active | Potency, µM (series often up to 57.5 µM), for the others: at the highest dose activity change, negative = inhibition, most hits filed as inhibitors; also: potency is read from the fitted curve at half-maximal effect
Target sequence (P51570 whole entry, looked up): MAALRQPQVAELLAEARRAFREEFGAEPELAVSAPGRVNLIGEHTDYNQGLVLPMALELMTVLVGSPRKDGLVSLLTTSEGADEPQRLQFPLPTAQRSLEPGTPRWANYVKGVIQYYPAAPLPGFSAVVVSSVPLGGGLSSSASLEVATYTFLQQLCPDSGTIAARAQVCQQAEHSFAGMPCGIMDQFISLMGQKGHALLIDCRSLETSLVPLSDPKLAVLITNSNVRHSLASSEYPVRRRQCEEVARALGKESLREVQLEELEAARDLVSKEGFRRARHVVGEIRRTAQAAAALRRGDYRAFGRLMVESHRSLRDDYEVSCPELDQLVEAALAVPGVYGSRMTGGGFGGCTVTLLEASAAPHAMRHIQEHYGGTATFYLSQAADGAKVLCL
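ATP-depletion format; final 35 uM ATP, 100 uM D-galactose, 5 nM enzyme; pH 8.0 HEPES/Mg2+ buffer; 60 min RT; luminescence read 10 min after detection reagent.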
TrxR1 inh: blocks rat thioredoxin reductase 1. 1% of 390,000 active. AID 588453. recombinant rTrxR1, NADPH fluorescence consumption, selenite substrate. Potency, µM (highest dose often 114 µM), without a hit: top-dose activity change, negative = inhibition, hits mostly inhibitors. O89049; also: potency is read from the fitted curve at half-maximal effect; nearly all actives have a fitted effect of over 65% in size
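Rat TrxR1 (90 nM in the dispensed reagent) was pre-reduced with 400 uM NADPH for 5 min at room temperature, then incubated with compound for 15 min. After 400 uM selenite was added, NADPH fluorescence (Ex 340/Em 450 nm) was followed for 8 min.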
RORgamma inh: blocks mouse ROR gamma transcriptional activity. P51450. Drosophila S2 Gal4-RORgamma UAS-luciferase reporter, 20 h. Potency, µM (top dose mostly 53.6 µM), without a hit: at the top dose activity change, negative = inhibition, hits mostly inhibitors. 5.4% of 310,000 active. AID 2551; also: potency is read from the fitted curve at half-maximal effect; nearly all actives have a fitted effect of over 60% in size
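A Gal4/UAS one-hybrid system in insect cells: metallothionein-promoter Gal4–ROR gamma fusion plus Photinus luciferase reporter. Copper sulfate 700 uM final, 20 hr ambient incubation, luminescent detection after 10 min with reagent.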
The depositor's hits bear a star; u = inconclusive; x = not tested or not shown; [ ] = remark or other dose. Unless noted, calls follow the shape of the dose curve; as a rule, active = well fitted curve in the direction sought with a large enough effect; inconclusive = small, poorly fitted or top-dose-only effect, or another doubt; inactive = no such curve, though single readings can be large; an effect the other way counts as inactive or inconclusive. % is scaled to controls: 0 for no effect and ±100 for the full control effect.

SMILES | FBPA coupling cs | VP16 counter | TrxR1 substrate | GALK inh | TrxR1 inh | RORgamma inh
Cc1ccc(/C=C/C(=O)N2CCCN(C(=O)/C=C/c3ccc(C)cc3)CC2)cc1 | 1.6 | 1.3% | 9.1%[57.1 µM] | -1.9% | 13.2%[57.1 µM] | 23.6%
Cc1ccsc1-c1n[nH]c(=S)n1C1CCCCC1 | -1.6 | u | -9.8% | 0.7% | -29.8% | 3.55µM*
COC(=O)c1cc(NC(=O)c2ccccc2)c(=O)oc1C | 4.0 | 20.5% | 4.6%[11.4 µM] | -0.7% | 11.7%[11.4 µM] | -1.8%
Cn1c(=NC(=O)CCl)sc2ccccc21 | x | u | -3.8% | 2.5% | 35.5µM* | u
O=C(NCc1ccccc1)N1CCC(CO)(Cc2cccc(F)c2)CC1 | 3.3 | -4.6% | 5.6% | -1.2% | 31.4% | 31.4%
COc1cccc2oc(SC)cc(=O)c12 | 2.0 | u | x | x | x | 31.6µM*
CSc1nc(O)c(Nc2cccc(Cl)c2)c(=O)[nH]1 | -2.3 | -9.2% | -5.1% | -3.0% | -4.6%[2.29 µM] | -22.5%
O=C1NC(=S)S/C1=C\C=C\c1ccc([N+](=O)[O-])o1 | -0.8 | 4.47µM* | -23.2% | 1.8% | 10µM* | 5.62µM*
Oc1c(Br)cc(Br)cc1C=NCc1ccccc1 | -3.5 | -29.9% | 3.6% | -2.7% | 12.4% | u
COc1ccc2[nH]cc(CCNC(=O)C3CCCO3)c2c1 (stereo not drawn) | -1.6 | -7.2% | 4.5% | 0.8% | 21.9% | 0.7%
Cc1ccc(NC(=S)NCc2ccc3c(c2)OCO3)c(C)c1 | 3.4 | -3.2%[0.365 µM] | 3.4% | -0.4% | 5.7% | u
O=C1Nc2ccc(S(=O)(=O)NCc3ccco3)c3cccc1c23 | x | x | 9.1% | x | 44.7µM* | x
COc1cccc(-c2cn(-c3cccc(C(F)(F)F)c3)c(=S)[nH]2)c1 | -2.4 | u | 1.5% | 4.0% | 7.0% | 3.16µM*
O=C(C1CCN(c2ncnc3c2nc2n3CCCCC2)CC1)N1CCN(c2ccccc2F)CC1 | 0.1 | -24.3% | 4.4% | 0.5% | 32.5% | u
Cc1cc(C)n(-c2nc(SCC(=O)O)c3c4c(sc3n2)COC(C)(C)C4)n1 | -1.6 | u | 8.4% | -3.8% | 5.5% | 7.08µM*
CCOC(=O)c1ccc([N+](=O)[O-])c(CS(=O)(=O)c2ccc(Cl)cc2)c1 | -0.7 | 0.8% | -3.6% | -0.1% | -2.7% | 23.5%
C=C1C(=O)O[C@@H]2[C@H]1[C@@H](OC(=O)/C(C)=C/C)C/C(C)=C\C(=O)/C=C(\C)[C@@H]2O | 0.8 | 11.2µM* | 12.0%[57.1 µM] | 1.4% | u | u
CC1(c2nnc(Cc3ccccc3)o2)CC(c2ccc(C#N)cc2)=NO1 (stereo not drawn) | x | x | 6.0% | x | 15.8µM* | x
CCN(CC(=O)NC(C)C)Cc1nc2sc3c(c2c(=O)[nH]1)CCC3 | -0.7 | 4.47µM* | -0.6% | -0.9% | 2.9% | 1.12µM*
CC1(c2ccc(OC(F)F)cc2)NC(=O)N(CC(=O)Nc2cccc(S(N)(=O)=O)c2)C1=O (stereo not drawn) | -2.0 | 4.3% | -6.6% | -2.0% | 17.2% | -1.9%
COc1cccc(C(=O)NCCS(=O)(=O)NCCc2ccc(OC)c(OC)c2)c1 | x | x | -0.6% | x | -5.7% | x
NNc1nc(-c2ccccc2)c2cc(Br)ccc2n1 | -1.1 | -14.1% | 0.0% | -3.9% | 8.2% | 2.51µM*
O=C(Nc1ccc(S(=O)(=O)N2CCOCC2)cc1)c1ccc2c(c1)OCO2 | 0.3 | 4.8% | -5.9% | -2.7% | -9.0% | 4.5%
CCc1nnc(NC(=O)CSc2nccn2-c2cccc(C)c2C)s1 | -1.3 | 17.8µM* | 4.1%[57.1 µM] | 0.7% | 8.7%[57.1 µM] | 2.82µM*
Cc1cc(C)c(O)c(NC(=S)NC(=O)Cc2ccccc2)c1 | -0.9 | 5.62µM* | -2.9%[57.1 µM] | 4.9% | -12.3%[57.1 µM] | 10µM*
SMILES | FBPA coupling cs | VP16 counter | TrxR1 substrate | GALK inh | TrxR1 inh | RORgamma inh
CCCC(C)c1nnc(NC(=O)c2cc(C(=O)OC)cc([N+](=O)[O-])c2)s1 (stereo not drawn) | 5.0 | 15.8µM* | -5.1% | -2.5% | -11.9% | 10µM*
CCc1ccc2c(Cl)c(C(=O)N/N=C/c3c[nH]c4ccccc34)sc2c1 | -1.7 | -6.5% | -8.6% | -4.7% | 8.8%[57.1 µM] | 8.91µM*
Cn1nc(C(=O)NNC(=O)C(CCC(N)=O)NS(=O)(=O)c2ccc(Cl)cc2)c2ccccc2c1=O (stereo not drawn) | x | x | 2.8% | x | 8.6% | x
CCOC(=O)N1CCN(C(=O)CSc2nc3c(c(=O)n2-c2ccccc2OC)SCC3)CC1 | -0.4 | -5.0% | -13.6% | -2.1% | 11.3%[57.1 µM] | 1.9%
Cc1ccc(-n2nnnc2CCl)cc1 | -0.8 | 1.0% | 9.3%[57.1 µM] | -0.3% | 14.1µM* | 17.8%
CCOc1cc(C(=O)Nc2cc(C)on2)cc(OCC)c1OCC | 0.4 | 0.8% | -9.4% | -0.5% | -17.4% | 2.24µM*
NC(=O)c1ccc(Oc2cccc3cccnc23)c([N+](=O)[O-])c1 | -6.0 | -11.6%[10 µM] | 7.4%[57.1 µM] | 0.8% | -125.7% | -3.1%
CCOC(=O)COn1c(=O)c(-c2ccco2)[n+]([O-])c2ccccc21 | -22.1 | -0.8% | 8.1% | -1.4% | 8.91µM* | 0.0%
O=C(C=C=Nc1ccccc1)C(=O)N=C=Cc1ccccc1 | 1.2 | 7.08µM* | 1.7% | x | u | 3.98µM*
CCN(CC)c1ccc(/C=N/Nc2nc(C)cc(=O)[nH]2)c(O)c1 | 0.1 | 3.16µM* | 6.5% | 2.9% | 4.1% | 5.01µM*

Compound activity as filed in PubChem BioAssay.
